S2 tox: reduces viability in counter-screen for ATXN expression inhibitors; S2 cells (HEK-293 line with an ATXN2-luciferase reporter) viability, CellTiter-Fluor protease fluorescence, 24 h; Potency, µM (doses to about 56.7 µM), usual class: cytotoxic; actives 0.49% (n = 400,000); AID 651635; also: nearly all actives have a fitted effect of over 40% in size
HepG2 viability: HepG2 cytotoxicity, counter-screen for TGF-b inhibitors; HepG2 CAGA-GFP viability, ATP luminescence, 18 h; Potency, µM (doses to about 46.1 µM), inactives show top-dose activity change, negative = cytotoxicity, usual class: cytotoxic; actives 0.76% (n = 410,000)
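CellTiter-Glo luminescence gave cytotoxicity after 18 hours at 37 degrees C. The cells were HepG2 CAGA-GFP in 1% FBS DMEM, stimulated with 500 pg/mL TGF-beta after compound addition. %Activity was normalised to no-cell wells (complete cell-killing) and DMSO (no toxicity), and curves were fitted and classified.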
ATXN2 expr inh: reduces ATXN2 reporter expression in HEK-293 cells; HEK-293 ATXN2-luciferase reporter, luminescence, 24 h; Potency, µM (series often up to 57 µM), for inactives: at the highest dose activity change, negative = inhibition, actives largely listed as inhibitors; actives 0.72% (n = 360,000); also: % is scaled to controls: 0 for no effect and ±100 for the full control effect; nearly all actives have a fitted effect of over 55% in size
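qHTS (up to 57 uM final) was run with 24 h compound exposure of reporter cells at 37 °C. Each well was multiplexed: SteadyGlo luminescence measured ATXN2-luciferase expression after a fluorogenic Gly-Phe-AFC viability readout (25 uM final).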
Apoferritin bind: binds horse apoferritin like a general anesthetic; apoferritin/1-aminoanthracene competitive binding, fluorescence; Potency, µM (titrated, usually from 77.5 µM), for inactives: at the highest dose activity change, negative = displacement, usual class: inhibitors; actives 0.074% (n = 350,000); AID 485281; also: % is scaled to controls: 0 for no effect and ±100 for the full control effect; nearly all actives have a fitted effect of over 20% in size
Target sequence (P02791 2-175 limits assumed): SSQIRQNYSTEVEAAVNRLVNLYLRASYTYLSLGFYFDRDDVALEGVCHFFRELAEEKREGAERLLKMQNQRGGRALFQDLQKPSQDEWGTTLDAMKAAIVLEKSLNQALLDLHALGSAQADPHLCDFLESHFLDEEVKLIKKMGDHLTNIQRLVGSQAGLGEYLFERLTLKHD
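Horse-spleen apoferritin (10 uM) was mixed with 50% saturated 1-aminoanthracene in PBS, exposed to compounds for 10 min at room temperature, and read for fluorescence (ex 380 nm, em 535 nm). Competitive displacement was fitted with a four-parameter Hill equation.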
TGFb inhibitor: blocks TGF-b signaling; HepG2 CAGA-GFP TGF-b/SMAD3 reporter, GFP fluorescence, 18 h; TGF-beta stimulated, 500 pg/mL final; Potency, µM (titrated, usually from 46.1 µM), without a hit: at the highest dose activity, negative = inhibition, hits mostly inhibitors; actives 1.2% (n = 410,000); also: % is scaled to controls: 0 for no effect and ±100 for the full control effect; nearly all actives have a fitted effect of over 65% in size
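First, reporter cells (HEPG2 CAGA-GFP) rested 2 h at 37 degrees C. Next, compounds were pinned in and TGF-beta added to 500 pg/mL final. After 18 h, GFP was imaged per cell and summed per well.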
Active calls of the source: *; i = inactive; ? = inconclusive; . = no result shown; ! = repeats disagree. Rows were chosen to be rich in hits. Some 2.4% of all compounds tested hit in one or more screens of this group. Calls follow the shape of the dose curve; as a rule, active = well fitted curve in the direction sought with a large enough effect; inconclusive = small, poorly fitted or top-dose-only effect, or another doubt; inactive = no such curve, though single readings can be large; an effect the other way counts as inactive or inconclusive. Potency is read from the fitted curve at half-maximal effect.

SMILES	S2 tox	HepG2 viability	ATXN2 expr inh	Apoferritin bind	TGFb inhibitor
Nc1c(C(=O)NCc2ccc(F)cc2)c2nc3ccccc3nc2n1CCCN1CCOCC1	i	18µM*	?	193%	?
COc1ccc(NC(=O)c2cc(S(=O)(=O)NCC3COc4ccccc4O3)ccc2F)cc1 (stereo not given)	i	-12%	-9%	-14%	?
COc1ccc(NC(=O)CSc2nc3ccccc3nc2N2CCOCC2)c(OC)c1	4.5µM*!	-20%	-21%	-17%	-14%
Nc1nc(Cl)nc2c1ncn2C1CC(O)C(CO)O1 (stereo not given)	i	-56%	1.8µM*	.	?
Cc1cc(C)n(CC(=O)N2CCC(n3c(C(C)C)nc4cccnc43)CC2)n1	i	.	.	.	.
Cc1ccc(Nc2cc(C)nc3nc(Cc4ccc(Cl)cc4)nn23)cc1	.	-58%	14µM*	-23%	4µM*
COc1cccc(CNC(=O)c2c(OC)cc(=O)n3c2CCN(C(=O)c2ccc(C)s2)CC3)c1	i	.	.	.	.
COc1ccc(CCC(=O)c2c(O)cc(O[C@@H]3O[C@H](CO)[C@@H](O)[C@H](O)[C@@H]3O[C@@H]3O[C@@H](C)[C@H](O)[C@@H](O)[C@@H]3O)cc2O)cc1O	.	.	-2%	.	.
O=C(CN(C1CCCCC1)S(=O)(=O)c1ccccc1)NCC1CCCO1 (stereo not given)	i	-1%	-8%	-4%	6%
CCCCCCCCCn1ccc(=N)cc1	i	-3%	2.1µM*	-13%	?
NC(Cc1ccc(C(F)(F)F)cc1)c1csc(Nc2cc(NCc3ccco3)ncn2)n1 (stereo not given)	25µM*	20µM*	14µM*	.	?
CC1(C)N=C(N)N=C(N)N1c1ccc(OCC(=O)N2CCOCC2)cc1	i	-55%	.	.	0%
Cc1ccc(C)c(OCCCNCc2ccccc2)c1	i	-17%	.	-18%	5%
CC(=O)Nc1ccc(C(=O)Nc2ccc3c(c2)N(C2CCCC2)C(=O)c2ccccc2S3)cc1	?	-11%	-27%	-6%	17%
COc1ccc(CCNC(=O)c2cnn(-c3cccc(C)c3)c2C2CCN(C(=O)OC(C)(C)C)CC2)cc1OC	.	-22%	.	-2%	-12%
NC(Cc1ccc(C(F)(F)F)cc1)c1csc(NC(=O)Nc2ccccc2Oc2ccccc2)n1 (stereo not given)	.	10µM*	-14%	.	11µM*
CN(C(=O)/C=C/c1ccccc1)C1CCCCC1	i	11µM*	36%	.	-11%
Cc1cnc(C)c(-c2cccc3c2OC(CNC(=O)/C=C/c2ccc(F)c(F)c2)C3)n1 (stereo not given)	i	.	.	.	.
Cn1nnnc1Sc1ncnc2scc(-c3cccs3)c12	i	-107%	8.9µM*	.	?
O=C(NCCN1CCOCC1)c1ccc2c(c1)N(Cc1c(F)cccc1Cl)C(=O)c1ccccc1S2	i	-16%	?	-18%	?
O=C(NCCCO)C(=O)NCCc1ccc(Cl)cc1	i	36%	-4%	0%	18%
CC(=O)Nc1cc(NC(C)=O)cc(-c2nc3ccccc3[nH]2)c1	32µM*!	13µM*!	?	-3%	7.1µM*!
COc1ccc(NC(=S)/N=C(\N)Nc2nc(C)c3ccc(C)cc3n2)cc1	16µM*	-14%	?	-8%	-4%
CC(C)C(=O)Nc1ncc(-c2cc(C(F)F)nn2-c2c(Cl)cccc2Cl)s1	.	.	-1%	.	.
O=C(CCS(=O)(=O)c1nc(-c2cccs2)cc(C(F)(F)F)n1)Nc1cc(Br)ccc1O	.	6.3µM*	.	-20%	2.5µM*
SMILES	S2 tox	HepG2 viability	ATXN2 expr inh	Apoferritin bind	TGFb inhibitor
O=C(Nc1ccccc1)c1nc(S(=O)(=O)Cc2ccccc2F)ncc1Cl	.	7.1µM*	.	.	3.2µM*
Cc1ccc(/C=C2/Sc3ccccc3N(CC(=O)NCC3CCCO3)C2=O)cc1 (stereo not given)	?	-12%	-20%	-7%	0%
Cc1ccc(-c2nc3cccnc3o2)cc1NC(=O)COc1ccc(Cl)cc1C	28µM*	17%	32µM*	2%	4%
C=C(C(=O)c1ccccc1)C(C)C(=C)C(=O)c1ccccc1	25µM*	7.9µM*	28µM*	?	?
CC1(S(=O)(=O)O)CC(=O)c2ccccc2C1=O (stereo not given)	.	-103%	25µM*	-3%	?
COc1ccc(/C=C/C(=O)NCC2Cc3cccc(-c4nc(C)cnc4C)c3O2)cc1OC (stereo not given)	i	.	.	.	.
CCOC(=O)c1ccc(N2C(=O)c3n[nH]c(-c4ccco4)c3C2c2ccc(C)cc2)cc1 (stereo not given)	28µM*	16µM*	?	-10%	?
CCn1c2ccccc2c2cc(CNCc3ccc(OC)cc3OC)ccc21	.	10µM*	?	?	?
O=C(C[C@H]1C[C@H](C(=O)N2CCOCC2)[C@@]2(CCC3CCCC3)c3[nH]c4ccc(Cl)cc4c3CCN2C1=O)NCC12CC3CC(CC(C3)C1)C2	i	-1%	-4%	.	-6%
OC1CC2CCC(C1)N2CCCN1c2ccccc2Sc2ccc(Cl)cc21 (stereo not given)	16µM*	22µM*	11µM*	.	?
COc1ccccc1Nc1c2c(nc3ccc(NC(=O)c4ccc(OC)c(OC)c4)cc13)CCCC2	25µM*	22µM*	?	1%	?
Cc1[nH]n(-c2ccccc2)c(=O)c1/C=N/NC(=O)c1cccc([N+](=O)[O-])c1	?	-67%	14µM*	-6%	?
CC(C)[C@@H]1CC[C@@H](C)C[C@H]1OC(=O)C[n+]1cc(-c2ccc(Cl)cc2)n2c1CCCCC2	?	-187%	?	-16%	?
C=CCNC(=O)c1onc(CSc2ccc(F)cc2)c1C(=O)NCC=C	i	-9%	-13%	.	1%
COc1cccc(-c2nn(C)c3sc(C(=O)NCCCN(C)Cc4ccccc4)cc23)c1	?	-22%	28µM*	-3%	-11%
CCOc1ccccc1N1CC(c2nc3ccccc3n2CCOc2ccc(OC)cc2)CC1=O (stereo not given)	32µM*	13µM*	?	-13%	?
NC(=O)c1c(NC(NC(=O)c2ccco2)C(=O)c2ccc(Cl)cc2)sc2c1CCCC2 (stereo not given)	i	-41%	4%	-16%	16µM*
Cc1cc(N(C)C)ccc1/C=C/c1ccnc2ccccc12	.	-2%	.	.	29%
CC(C)CN(CC(C)C)CC(O)Cn1cc(/C=C/C(=O)c2ccccc2)c2ccccc21 (stereo not given)	.	-38%	0%	-14%	-12%
COc1ccccc1-c1cc(C(F)(F)F)nc(S(=O)(=O)CCCC(=O)Nc2ccc(F)c(Cl)c2)n1	i	-4%	1%	-19%	0%
O=C(CSc1nc(-c2ccc(F)cc2)[nH]c1-c1ccc(F)cc1)Nc1ccc2c(c1)OCO2	?	-69%	?	1%	7.1µM*

Source: PubChem BioAssay
